Assay results as given in the supplement of paper PMC6805474.

What was measured:
[1] = tested on: Schistosoma mansoni schistosomula (LE); assay: XTT viability relative to DMSO control; higher = more viable (less active); details: 72 h; 10 µM
Description: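 XTT/PMS was then added for a further 24 h (72 h total) and A450 was read. % viability = (sample - heat-killed control)/(DMSO control - heat-killed control) x 100, from duplicate wells in two independent experiments.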

[2] = tested on: Schistosoma mansoni schistosomula (NMRI); assay: phenotypic severity score (0-4); higher = more antischistosomal effect, active = 2 or more; details: 10 µM
[3] = tested on: Schistosoma mansoni schistosomula (Liberian); assay: drug effect (1 - score/DMSO control score) (fraction); higher = more antischistosomal effect, active = 0.5 or more; extreme values may be limits of the assay; details: 10 µM
Summary of the method: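 Drug effect was calculated by comparing the mean score of the test wells with the mean score of the DMSO wells, and any negative value was set to zero. Duplicate wells of 50 Liberian-strain S. mansoni schistosomula, mechanically transformed from cercariae and pre-incubated at least 12 h, received 10 µM compound in Medium 199 with 5% FCS at 37 °C, 5% CO2, with 0.1% DMSO in the comparison wells. Visual scoring at 10× took place at 24, 48 and 72 h on a quarter-point scale from 3 (normal) to 0 (dead), and a plate counted only if its DMSO wells averaged at least 2.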
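Wherever phenotypic severity score (0-4) is given: visual microscopic scoring of shape, motility and density changes versus 0.5% DMSO solvent controls, one point per descriptor, degeneracy or death scored 4, mean of duplicate wells.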

O=C(Nc1ccc(C(F)(F)F)c(C(F)(F)F)c1)c1cc(Cl)ccc1O
35.4%: XTT viability [1]
active: phenotypic severity score ([2]; 24 h) 4 | phenotypic severity score ([2]; 48 h) 4 | phenotypic severity score ([2]; 72 h) 4 | drug effect ([3]; 24 h) 1 | drug effect ([3]; 48 h) 1 | drug effect ([3]; 72 h) 1

CC(C(=O)Nc1ccc2oc(-c3ccncc3)nc2c1)c1ccccc1 (stereo unspecified)
89.9%: XTT viability [1]
inactive: phenotypic severity score ([2]; 24 h) 1 | phenotypic severity score ([2]; 48 h) 0 | phenotypic severity score ([2]; 72 h) 0 | drug effect ([3]; 24 h) 0.182 | drug effect ([3]; 48 h) 0.35 | drug effect ([3]; 72 h) 0.345

O=C(Nc1cnc2ccccc2c1)c1cccc(-n2cnnn2)c1
inactive: phenotypic severity score ([2]; 24 h) 0 | phenotypic severity score ([2]; 48 h) 0 | phenotypic severity score ([2]; 72 h) 0 | drug effect ([3]; 24 h) < 0 | drug effect ([3]; 48 h) < 0 | drug effect ([3]; 72 h) 0.0303
85.7%: XTT viability [1]

CCCS(=O)(=O)N1CCC(CO)(Cc2ccccc2C(F)(F)F)CC1
inactive: drug effect ([3]; 24 h) 0.243 | drug effect ([3]; 48 h) 0.278
95.7%: XTT viability [1]
active: phenotypic severity score ([2]; 24 h) 2 | phenotypic severity score ([2]; 48 h) 4 | phenotypic severity score ([2]; 72 h) 4 | drug effect ([3]; 72 h) 0.75

CCN(CC)CCCCCCNc1cc(OC)cc2c(C)ccnc12
59.3%: XTT viability [1]
inactive: phenotypic severity score ([2]; 24 h) 0 | phenotypic severity score ([2]; 48 h) 0 | phenotypic severity score ([2]; 72 h) 0 | drug effect ([3]; 24 h) 0.1 | drug effect ([3]; 48 h) 0.135 | drug effect ([3]; 72 h) 0.167

Nc1cccnc1Nc1ccc(Cl)cc1
157%: XTT viability [1]
inactive: phenotypic severity score ([2]; 24 h) 0 | phenotypic severity score ([2]; 48 h) 0 | phenotypic severity score ([2]; 72 h) 0 | drug effect ([3]; 24 h) 0.15 | drug effect ([3]; 48 h) 0.278 | drug effect ([3]; 72 h) 0.375

c1ccc(-c2[nH]c3ccccc3c2C(c2ccccn2)N2CCCC2)cc1 (stereo unspecified)
-3.4%: XTT viability [1]
active: phenotypic severity score ([2]; 24 h) 4 | phenotypic severity score ([2]; 48 h) 4 | phenotypic severity score ([2]; 72 h) 4 | drug effect ([3]; 24 h) 1 | drug effect ([3]; 48 h) 1 | drug effect ([3]; 72 h) 1

Cc1nc(-c2ccccn2)nc(NCCc2ccc(S(C)(=O)=O)cc2)c1Cl
active: phenotypic severity score ([2]; 48 h) 4 | phenotypic severity score ([2]; 72 h) 4 | drug effect ([3]; 72 h) 0.5
66.9%: XTT viability [1]
inactive: phenotypic severity score ([2]; 24 h) 0 | drug effect ([3]; 24 h) 0.135 | drug effect ([3]; 48 h) 0.167

Cc1cc(C(=O)Nc2ccc(-c3ccccc3)cc2)no1
90.7%: XTT viability [1]
inactive: phenotypic severity score ([2]; 24 h) 0 | phenotypic severity score ([2]; 48 h) 0 | phenotypic severity score ([2]; 72 h) 0 | drug effect ([3]; 24 h) 0.1 | drug effect ([3]; 48 h) 0.0811 | drug effect ([3]; 72 h) 0.111

CC1=NN(c2nc3ccccc3s2)C(=O)C1Cc1cccc2ccccc12 (stereo unspecified)
inactive: phenotypic severity score ([2]; 24 h) 0 | phenotypic severity score ([2]; 48 h) 0 | phenotypic severity score ([2]; 72 h) 0 | drug effect ([3]; 24 h) 0.0909 | drug effect ([3]; 48 h) 0.1 | drug effect ([3]; 72 h) 0.127
61.8%: XTT viability [1]

CNC(=O)CNc1nc(-c2ccccn2)nc2scc(-c3ccccc3)c12
90%: XTT viability [1]
inactive: phenotypic severity score ([2]; 24 h) 0 | phenotypic severity score ([2]; 48 h) 0 | phenotypic severity score ([2]; 72 h) 0 | drug effect ([3]; 24 h) 0.105 | drug effect ([3]; 48 h) 0.111 | drug effect ([3]; 72 h) 0.125

N#CCN(CCCCN1CCN(c2ccc(F)cc2)CC1)C(=O)OCc1ccccc1
inactive: phenotypic severity score ([2]; 24 h) 0 | phenotypic severity score ([2]; 48 h) 0 | phenotypic severity score ([2]; 72 h) 0 | drug effect ([3]; 24 h) 0.0811 | drug effect ([3]; 48 h) 0.111 | drug effect ([3]; 72 h) 0.125
118%: XTT viability [1]

C[C@@H]1[C@H](O)[C@@H](C)/C=C/C=C/C=C/C=C/C=C/C=C/C=C/[C@H](O[C@@H]2O[C@H](C)[C@@H](O)[C@H](N)[C@@H]2O)C[C@@H]2O[C@](O)(C[C@@H](O)C[C@@H](O)[C@H](O)CC[C@@H](O)C[C@@H](O)CC(=O)O[C@H]1C)C[C@H](O)[C@H]2C(=O)O
95%: XTT viability [1]
inactive: phenotypic severity score ([2]; 24 h) 0 | phenotypic severity score ([2]; 48 h) 0 | phenotypic severity score ([2]; 72 h) 0 | drug effect ([3]; 24 h) 0.136 | drug effect ([3]; 48 h) 0.15 | drug effect ([3]; 72 h) 0.105

Cc1ccc(-c2cc(C(=O)Nc3cccnc3)c3cc(Br)ccc3n2)cc1
inactive: phenotypic severity score ([2]; 48 h) 1 | phenotypic severity score ([2]; 72 h) 0
active: phenotypic severity score ([2]; 24 h) 2 | drug effect ([3]; 24 h) 0.5 | drug effect ([3]; 48 h) 0.667 | drug effect ([3]; 72 h) 1
146%: XTT viability [1]

O=C1COCc2ccc(Br)cc2N1Cc1ccc(C(F)(F)F)cc1
inactive: phenotypic severity score ([2]; 24 h) 0 | phenotypic severity score ([2]; 48 h) 0 | phenotypic severity score ([2]; 72 h) 0 | drug effect ([3]; 24 h) 0.297 | drug effect ([3]; 48 h) 0.389 | drug effect ([3]; 72 h) 0.438
99.5%: XTT viability [1]

COc1ccc(C(=N)N)cc1-c1cn(-c2ccc(C(=N)N)cc2)nn1
69.3%: XTT viability [1]
inactive: phenotypic severity score ([2]; 24 h) 0 | phenotypic severity score ([2]; 48 h) 0 | phenotypic severity score ([2]; 72 h) 0 | drug effect ([3]; 24 h) 0.05 | drug effect ([3]; 48 h) 0.0811 | drug effect ([3]; 72 h) 0.0909

Brc1cncc(-c2cc(NCCCn3ccnc3)nc(-c3ccccc3)n2)c1
inactive: phenotypic severity score ([2]; 24 h) 1 | drug effect ([3]; 24 h) 0.273
12.9%: XTT viability [1]
active: phenotypic severity score ([2]; 48 h) 4 | phenotypic severity score ([2]; 72 h) 4 | drug effect ([3]; 48 h) 0.65 | drug effect ([3]; 72 h) 0.673

Clc1ccc(CN2CCN(C3=NCCN3)CC2)cc1Cl
inactive: phenotypic severity score ([2]; 24 h) 1 | phenotypic severity score ([2]; 48 h) 0 | phenotypic severity score ([2]; 72 h) 0 | drug effect ([3]; 24 h) 0.1 | drug effect ([3]; 48 h) 0.0556 | drug effect ([3]; 72 h) 0.125
81.9%: XTT viability [1]

O=C1[C@@H](Oc2ccccc2)[C@@H](c2ccc(Cl)cc2)N1CCn1cnc2c(NCc3ccccc3)ncnc21
68.1%: XTT viability [1]
inactive: drug effect ([3]; 24 h) 0.136 | drug effect ([3]; 48 h) 0.1 | drug effect ([3]; 72 h) 0.158
active: phenotypic severity score ([2]; 24 h) 3 | phenotypic severity score ([2]; 48 h) 4 | phenotypic severity score ([2]; 72 h) 4

CCOC(=O)c1noc(N)c1-c1ccccc1
inactive: phenotypic severity score ([2]; 24 h) 0 | phenotypic severity score ([2]; 48 h) 0 | phenotypic severity score ([2]; 72 h) 0 | drug effect ([3]; 24 h) 0.05 | drug effect ([3]; 48 h) 0.0811 | drug effect ([3]; 72 h) 0.0909
94.1%: XTT viability [1]

Cc1ccc(NC(=O)c2nc[nH]c2C(=O)Nc2nc3ccccc3[nH]2)c(C)c1
50.8%: XTT viability [1]
active: phenotypic severity score ([2]; 24 h) 3 | phenotypic severity score ([2]; 48 h) 4 | phenotypic severity score ([2]; 72 h) 4
inactive: drug effect ([3]; 24 h) 0.273 | drug effect ([3]; 48 h) 0.4 | drug effect ([3]; 72 h) 0.278

CC1CCCCN1C(=O)NCCc1coc(-c2ccc(F)cc2)n1 (stereo unspecified)
inactive: phenotypic severity score ([2]; 24 h) 1 | phenotypic severity score ([2]; 48 h) 0 | phenotypic severity score ([2]; 72 h) 0 | drug effect ([3]; 24 h) 0.0909 | drug effect ([3]; 48 h) 0.25 | drug effect ([3]; 72 h) 0.236
131%: XTT viability [1]

CS(=O)(=O)c1ccc(C(=O)N(CC2CCCO2)c2nc3ccccc3s2)cc1[N+](=O)[O-] (stereo unspecified)
active: phenotypic severity score ([2]; 24 h) 4 | phenotypic severity score ([2]; 48 h) 4 | phenotypic severity score ([2]; 72 h) 4 | drug effect ([3]; 24 h) 1 | drug effect ([3]; 48 h) 1 | drug effect ([3]; 72 h) 1
-7.96%: XTT viability [1]

NCCN(C(=O)c1ccc(Cl)cc1Cl)c1ccc(OCc2ccc(Cl)cc2)cc1
inactive: phenotypic severity score ([2]; 24 h) 0 | phenotypic severity score ([2]; 48 h) 0 | phenotypic severity score ([2]; 72 h) 0 | drug effect ([3]; 24 h) 0.4 | drug effect ([3]; 48 h) 0.333 | drug effect ([3]; 72 h) 0.312
22.7%: XTT viability [1]

CC1(COc2ccc(N3CCC(Oc4ccc(OC(F)(F)F)cc4)CC3)cc2)Cn2cc([N+](=O)[O-])nc2O1 (stereo unspecified)
110%: XTT viability [1]
inactive: phenotypic severity score ([2]; 24 h) 0 | phenotypic severity score ([2]; 48 h) 0 | phenotypic severity score ([2]; 72 h) 0 | drug effect ([3]; 24 h) 0.158 | drug effect ([3]; 48 h) 0.111 | drug effect ([3]; 72 h) 0.0625

COc1ccc(N(CCc2cccc(C)n2)C(C)=O)cc1
inactive: phenotypic severity score ([2]; 24 h) 1 | phenotypic severity score ([2]; 48 h) 1 | phenotypic severity score ([2]; 72 h) 0 | drug effect ([3]; 24 h) 0.15 | drug effect ([3]; 48 h) 0.135 | drug effect ([3]; 72 h) 0.0909
114%: XTT viability [1]

COc1cccc(OC)c1C(=O)Nc1ccc(Cl)c(-c2nc3ccccc3s2)c1
108%: XTT viability [1]
inactive: drug effect ([3]; 24 h) 0.4
active: phenotypic severity score ([2]; 24 h) 2 | phenotypic severity score ([2]; 48 h) 2 | phenotypic severity score ([2]; 72 h) 2 | drug effect ([3]; 48 h) 0.5 | drug effect ([3]; 72 h) 0.625

CC(C)(CN)c1nc(-c2ccc(Cl)c(O)c2)c(-c2ccnc(N)n2)[nH]1
156%: XTT viability [1]
inactive: phenotypic severity score ([2]; 24 h) 0 | phenotypic severity score ([2]; 48 h) 0 | phenotypic severity score ([2]; 72 h) 0 | drug effect ([3]; 24 h) 0.15 | drug effect ([3]; 48 h) 0.167 | drug effect ([3]; 72 h) 0.312

CC(C)N=c1cc2n(-c3ccc(Cl)cc3)c3ccccc3nc-2cc1Nc1ccc(Cl)cc1
active: phenotypic severity score ([2]; 24 h) 4 | phenotypic severity score ([2]; 48 h) 4 | phenotypic severity score ([2]; 72 h) 4 | drug effect ([3]; 24 h) 1 | drug effect ([3]; 48 h) 1 | drug effect ([3]; 72 h) 1
16.6%: XTT viability [1]

Cc1ccc2[nH]c3c(NCCN(C)C)ncnc3c2c1
72.5%: XTT viability [1]
inactive: phenotypic severity score ([2]; 24 h) 1 | phenotypic severity score ([2]; 48 h) 0 | phenotypic severity score ([2]; 72 h) 1 | drug effect ([3]; 24 h) 0.25 | drug effect ([3]; 48 h) 0.222 | drug effect ([3]; 72 h) 0.333

O=C(Nc1ccc(N2CCNCC2)nc1)c1oc(-c2ccccc2)nc1C(F)(F)F
active: drug effect ([3]; 72 h) 0.625
69.7%: XTT viability [1]
inactive: phenotypic severity score ([2]; 24 h) 0 | phenotypic severity score ([2]; 48 h) 0 | phenotypic severity score ([2]; 72 h) 0 | drug effect ([3]; 24 h) 0.0811 | drug effect ([3]; 48 h) 0.389

COc1ccc(-c2cnc3cnc(-c4cccc(OC(C)C)c4)cn23)cc1
inactive: drug effect ([3]; 24 h) 0.0455 | drug effect ([3]; 48 h) < 0 | drug effect ([3]; 72 h) 0.105
39%: XTT viability [1]
active: phenotypic severity score ([2]; 24 h) 2 | phenotypic severity score ([2]; 48 h) 4 | phenotypic severity score ([2]; 72 h) 4

CCCn1c(CNc2ccccc2O)nc2ccccc21
inactive: phenotypic severity score ([2]; 24 h) 0 | phenotypic severity score ([2]; 48 h) 0 | phenotypic severity score ([2]; 72 h) 0 | drug effect ([3]; 24 h) 0.136 | drug effect ([3]; 48 h) 0.2 | drug effect ([3]; 72 h) 0.182
337%: XTT viability [1]
